Values joined by “and” are separate entries in the source; they are usually repeats but may differ in a detail not shown here. Equal values may be shown once. About 2,000 (36%) of roughly 5,500 compounds were called active. Another 18% or so got no clear call; they are omitted. No stated cut-off is given here; in the data, active means normalized growth mostly below about 0.91 (no sharp cut-off); inconclusive means no clear call, values can overlap the other calls; inactive means mostly above about 0.92. The list shows a part of the results.
Experiment: chemical genetic growth profiling, strain panel (AID 1159580);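 further: tested at 20 µM; growth read once vehicle control cultures reached saturation at 30 °C; 1 = growth at the plate median or of vehicle wells; lower values mean less growth of the strain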
Settings: growth OD

Measured: normalized growth

NC(N)=NC(=O)c1nc(Cl)c(N)nc1N
active: S. cerevisiae deletion strains, locus YLR262C, strain YPT6, active compounds read low 1.41 [resistant]
inactive: S. cerevisiae deletion strains, locus YKL009W, strain mrt4, active compounds read low 1.03 | S. cerevisiae deletion strains, locus YKL068W, active compounds read low 1 | S. cerevisiae deletion strains, locus YKL085W, strain MDH1 (second series), active compounds read low 1.01 | S. cerevisiae deletion strains, locus YKL085W, strain MDH1, active compounds read low 1.01 | S. cerevisiae deletion strains, locus YKL160W, strain elf1, active compounds read low 1.02 | S. cerevisiae deletion strains, locus YKL190W, strain CNB1, active compounds read low 0.994 | S. cerevisiae deletion strains, locus YKR001C, strain vps1, active compounds read low 1.02 | S. cerevisiae deletion strains, locus YKR026C, strain gcn3, active compounds read low 1.03 | S. cerevisiae deletion strains, locus YKR091W, strain srl3, active compounds read low 1.03 | S. cerevisiae deletion strains, locus YLL001W, strain dnm1, active compounds read low 1.02 | S. cerevisiae deletion strains, locus YLL026W, active compounds read low 1.02 | S. cerevisiae deletion strains, locus YLL041C, strain sdh2, active compounds read low 1 | S. cerevisiae deletion strains, locus YLR027C, strain aat2, active compounds read low 1.02 | S. cerevisiae deletion strains, locus YLR039C, strain RIC1, active compounds read low 1.31 | S. cerevisiae deletion strains, locus YLR058C, strain SHM2, active compounds read low 1.01 | S. cerevisiae deletion strains, locus YLR102C, strain apc9, active compounds read low 1 | S. cerevisiae deletion strains, locus YLR113W, strain HOG1, active compounds read low 1.03 | S. cerevisiae deletion strains, locus YLR221C, strain rsa3, active compounds read low 1.03 | S. cerevisiae deletion strains, locus YLR258W, strain gsy2, active compounds read low 1.02 | S. cerevisiae deletion strains, locus YLR262C, strain YPT6 (second series), active compounds read low 1.02 | S. cerevisiae deletion strains, locus YLR268W, strain sec22, active compounds read low 1.05 | S. cerevisiae deletion strains, locus YLR320W, strain mms22, active compounds read low 1.01 | S. cerevisiae deletion strains, locus YLR330W, strain CHS5, active compounds read low 1.01 | S. cerevisiae deletion strains, locus YLR342W, strain FKS1 (second series), active compounds read low 0.893 | S. cerevisiae deletion strains, locus YLR342W, strain FKS1, active compounds read low 1.03 | S. cerevisiae deletion strains, locus YLR357W, strain rsc2, active compounds read low 1.02 | S. cerevisiae deletion strains, locus YLR370C, strain arc18, active compounds read low 1.01 | S. cerevisiae deletion strains, locus YLR371W, strain rom2, active compounds read low 1.03 | S. cerevisiae deletion strains, locus YLR384C, strain iki3, active compounds read low 1.03 | S. cerevisiae deletion strains, locus YLR418C, strain cdc73, active compounds read low 0.94 | S. cerevisiae deletion strains, locus YML016C, strain PPZ1, active compounds read low 1.01 | S. cerevisiae deletion strains, locus YML032C, strain rad52, active compounds read low 1.01 | S. cerevisiae deletion strains, locus YML120C, strain ndi1, active compounds read low 1.01 | S. cerevisiae deletion strains, locus YML124C, strain tub3, active compounds read low 1.02 | S. cerevisiae deletion strains, locus YMR058W, strain fet3, active compounds read low 1.01 | S. cerevisiae deletion strains, locus YMR078C, strain ctf18, active compounds read low 1.02 | S. cerevisiae deletion strains, locus YMR125W, strain sto1, active compounds read low 1.02 | S. cerevisiae deletion strains, locus YMR129W, active compounds read low 1 | S. cerevisiae deletion strains, locus YMR205C, strain PFK2, active compounds read low 1.02 | S. cerevisiae deletion strains, locus YMR223W, strain ubp8, active compounds read low 1.01 | S. cerevisiae deletion strains, locus YMR231W, strain pep5, active compounds read low 1.02 | S. cerevisiae deletion strains, locus YMR307W, strain GAS1, active compounds read low 1.02 and 0.992 | S. cerevisiae deletion strains, locus YNL067W, strain RPL9B, active compounds read low 1 | S. cerevisiae deletion strains, locus YNL071W, strain lat1, active compounds read low 1.01 | S. cerevisiae deletion strains, locus YNL128W, strain TEP1, active compounds read low 0.981 | S. cerevisiae deletion strains, locus YNL153C, strain GIM3, active compounds read low 1 | S. cerevisiae deletion strains, locus YNL175C, strain NOP13, active compounds read low 0.994 | S. cerevisiae deletion strains, locus YNL183C, strain NPR1, active compounds read low 0.948 | S. cerevisiae deletion strains, locus YNL197C, strain WHI3, active compounds read low 0.992 | S. cerevisiae deletion strains, locus YNL209W, strain ssb2, active compounds read low 1 | S. cerevisiae deletion strains, locus YNL224C, strain SQS1, active compounds read low 1 | S. cerevisiae deletion strains, locus YNL233W, strain BNI4, active compounds read low 1 | S. cerevisiae deletion strains, locus YNL248C, strain rpa49, active compounds read low 1.03 | S. cerevisiae deletion strains, locus YNL250W, strain rad50, active compounds read low 1.02 | S. cerevisiae deletion strains, locus YNL271C, strain bni1, active compounds read low 1.03 | S. cerevisiae deletion strains, locus YNL298W, strain CLA4, active compounds read low 1.02 | S. cerevisiae deletion strains, locus YNL307C, strain MCK1, active compounds read low 1.01 | S. cerevisiae deletion strains, locus YNL322C, strain KRE1 (second series), active compounds read low 1.02 | S. cerevisiae deletion strains, locus YNL322C, strain KRE1, active compounds read low 1.01 | S. cerevisiae deletion strains, locus YNR049C, strain mso1, active compounds read low 1.02 | S. cerevisiae deletion strains, locus YNR052C, strain pop2, active compounds read low 1.01 | S. cerevisiae deletion strains, locus YOL006C, strain TOP1, active compounds read low 0.949 | S. cerevisiae deletion strains, locus YOL012C, strain htz1 1.27 | S. cerevisiae deletion strains, locus YOL147C, strain pex11, active compounds read low 1.02 | S. cerevisiae deletion strains, locus YOR001W, strain rrp6, active compounds read low 1.03 | S. cerevisiae deletion strains, locus YOR061W, strain CKA2, active compounds read low 1.01 | S. cerevisiae deletion strains, locus YOR069W, strain VPS5, active compounds read low 1 | S. cerevisiae deletion strains, locus YOR070C, strain gyp1, active compounds read low 1.01 | S. cerevisiae deletion strains, locus YOR080W, strain dia2, active compounds read low 1.04 | S. cerevisiae deletion strains, locus YOR083W, strain WHI5 (second series), active compounds read low 1.01 | S. cerevisiae deletion strains, locus YOR083W, strain WHI5, active compounds read low 1.04 | S. cerevisiae deletion strains, locus YOR106W, strain vam3, active compounds read low 0.997 | S. cerevisiae deletion strains, locus YOR136W, strain idh2, active compounds read low 1.04 | S. cerevisiae deletion strains, locus YOR144C, strain elg1, active compounds read low 1.01 | S. cerevisiae deletion strains, locus YOR184W, strain ser1, active compounds read low 1.05 | S. cerevisiae deletion strains, locus YOR231W, strain MKK1, active compounds read low 0.998 | S. cerevisiae deletion strains, locus YOR265W, strain rbl2, active compounds read low 1.02 | S. cerevisiae deletion strains, locus YOR270C, strain vph1, active compounds read low 1.03 | S. cerevisiae deletion strains, locus YOR290C, strain snf2, active compounds read low 0.985 | S. cerevisiae deletion strains, locus YOR316C, strain cot1, active compounds read low 1.01 | S. cerevisiae deletion strains, locus YPL051W, strain arl3, active compounds read low 1.03 | S. cerevisiae deletion strains, locus YPL078C, strain atp4, active compounds read low 1.04 | S. cerevisiae deletion strains, locus YPL106C, strain sse1, active compounds read low 1 | S. cerevisiae deletion strains, locus YPL240C, strain hsp82, active compounds read low 1.02 | S. cerevisiae deletion strains, locus YPL241C, strain CIN2, active compounds read low 0.998 and 0.996 | S. cerevisiae deletion strains, locus YPL256C, strain CLN2, active compounds read low 1.01 | S. cerevisiae deletion strains, locus YPR119W, strain clb2, active compounds read low 1.01 | S. cerevisiae deletion strains, locus YPR141C, strain kar3, active compounds read low 1.01 | S. cerevisiae deletion strains, locus YPR163C, strain tif3, active compounds read low 1.02 | S. cerevisiae deletion strains, locus YPR167C, strain met16, active compounds read low 1.02 | S. cerevisiae deletion strains, strain wtn01, active compounds read low 1.01 | S. cerevisiae strains, strain wild type, active compounds read low 1
